High-throughput results (PubChem BioAssay)
KB-V1 MDR tox: KB-V1 MDR subline cytotoxicity; Potency, µM (top dose mostly 46.1 µM), usual class: cytotoxic; AID 1347076; 400,000 compounds, 3.4% hits; KB-V1 MDR cells viability, CellTiter-Glo, 72 h; further: nearly all actives have a fitted effect of over 60% in size
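Potencies derive from concentration-effect curves fitted to normalized luminescence (CellTiter-Glo) of KB-V1 cells treated for 72 h at 37 degrees C in phenol-red-free DMEM containing 10% FBS.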
VP16 counter: Gal4-VP16 reporter inhibition counter-screen; Drosophila S2 Gal4-VP16 UAS-luciferase, luminescence, 20 h; Potency, µM (top dose mostly 53.6 µM), actives largely listed as inhibitors; 310,000 compounds, 3.5% hits;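 further: Gal4-VP16 expression switched on by copper sulfate through the metallothionein promoter; nearly all actives have a fitted effect of over 50% in size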
MCF10A rerep: DNA re-replication induction in MCF 10a cells. MCF 10A DNA re-replication, Hoechst nuclear intensity, 48 h. Potency, µM (series often up to 46.1 µM), hits mostly activators. 350,000 compounds, 2.9% hits; further: nearly all actives have a fitted effect of over 50% in size
SW480 rereplic: DNA re-replication induction in SW480 cells; 340,000 compounds, 1.8% hits; SW480 DNA re-replication, Hoechst DNA content imaging, 48 h; Potency, µM (doses to about 46.1 µM), hits mostly activators; AID 624297; further: nearly all actives have a fitted effect of over 55% in size
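Hoechst fluorescence of nuclei (405 nm excitation, 500-530 nm emission) measured by plate-scanning imager after 48 hr compound exposure at 37 C; re-replication scored as increased number of nuclei with elevated intensity.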
KB-3-1 cytotox: kills parental KB-3-1 adenocarcinoma cells. AID 1347075. Potency, µM (top dose mostly 46.1 µM), most hits filed as cytotoxic. KB-3-1 viability, CellTiter-Glo ATP luminescence, 72 h. 400,000 compounds, 1.4% hits; further: nearly all actives have a fitted effect of over 60% in size
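Parental KB-3-1 adenocarcinoma cells in phenol-red-free DMEM with 10% FBS were pin-treated with compounds at several concentrations, incubated 72 h at 37 °C, and viability read by CellTiter-Glo luminescence; concentration-effect curves were fitted after normalization.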
RORgamma inh: inhibitors of mouse ROR gamma transcriptional activity. 310,000 compounds, 5.4% hits. Drosophila S2 Gal4-RORgamma UAS-luciferase reporter, 20 h. Potency, µM (doses to about 53.6 µM), most hits filed as inhibitors; further: nearly all actives have a fitted effect of over 60% in size
Target sequence (P51450 whole entry, looked up, the tested form may be a part): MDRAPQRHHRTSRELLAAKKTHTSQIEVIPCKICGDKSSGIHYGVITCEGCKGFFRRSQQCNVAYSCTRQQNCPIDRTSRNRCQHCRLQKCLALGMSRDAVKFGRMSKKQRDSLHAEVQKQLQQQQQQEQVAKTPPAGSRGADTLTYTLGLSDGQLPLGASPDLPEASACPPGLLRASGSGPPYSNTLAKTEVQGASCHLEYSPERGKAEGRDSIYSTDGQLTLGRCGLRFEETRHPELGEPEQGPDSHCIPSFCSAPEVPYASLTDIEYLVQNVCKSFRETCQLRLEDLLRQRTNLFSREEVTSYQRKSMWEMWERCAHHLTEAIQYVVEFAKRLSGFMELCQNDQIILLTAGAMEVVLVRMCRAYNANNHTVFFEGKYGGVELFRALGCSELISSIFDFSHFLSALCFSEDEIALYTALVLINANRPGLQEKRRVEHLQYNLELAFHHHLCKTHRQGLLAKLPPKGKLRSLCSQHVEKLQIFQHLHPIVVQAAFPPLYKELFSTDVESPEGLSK
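Schneider cells (Drosophila), stable Gal4 DBD–ROR gamma + UAS-luc; 1 hr cmpd preincubation; Cu2+ induction 700 uM final; 20 hr ambient; luminescence.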
Of the large screens only hits and unclear results are named; the others gave an inactive call. This is a sample that favours compounds with a hit; in the whole collection about 10% have one here. The call rests on the fitted dose curve; in most records, active means well fitted curve in the direction sought with a large enough effect; inconclusive means small, poorly fitted or top-dose-only effect, or another doubt; inactive means no such curve, though single readings can be large; an effect the other way counts as inactive or inconclusive.

CC(=O)Nc1cccc(NC(=O)CN2C(=O)CCSc3ccccc32)c1	none (no result: VP16 counter, MCF10A rerep, SW480 rereplic, RORgamma inh)
C/C(=N\Nc1nc2ccccc2[nH]1)c1ccc2c(c1)OCO2	KB-V1 MDR tox inconclusive, VP16 counter 11µM, MCF10A rerep inconclusive, SW480 rereplic 21µM, RORgamma inh 3.2µM
O=C(C1CCN(S(=O)(=O)c2ccc(Cl)cc2)CC1)N1CCC1	none (no result: VP16 counter, RORgamma inh)
COc1cccc(/C=N/n2c(COc3ccccc3)n[nH]c2=S)c1O	KB-V1 MDR tox inconclusive, VP16 counter inconclusive, MCF10A rerep inconclusive, RORgamma inh 13µM
Nc1c(Cl)ncnc1NCCc1ccc(O)cc1	KB-V1 MDR tox inconclusive, VP16 counter 7.9µM, SW480 rereplic inconclusive, KB-3-1 cytotox inconclusive
COCCn1c(SCC(=O)Nc2ncc(C)s2)nc2sc3c(c2c1=O)CCC3	VP16 counter 10µM (no result: KB-V1 MDR tox, MCF10A rerep, SW480 rereplic, KB-3-1 cytotox)
COc1cc(N(C)C)c(OC)cc1C=O	none (no result: VP16 counter, MCF10A rerep, SW480 rereplic, RORgamma inh)
Cc1cc(C)c2oc(C(=O)Nc3c(C)n(C)n(-c4ccccc4)c3=O)cc(=O)c2c1	none (no result: VP16 counter, MCF10A rerep, SW480 rereplic, RORgamma inh)
O=C(Nc1ccccc1)/C(=C\c1ccc2c(c1)OCO2)NC(=O)c1ccco1	MCF10A rerep 9.2µM, SW480 rereplic inconclusive
Cc1cccc(NC(=O)c2nc[nH]c2C(=O)Nc2cc(Br)ccc2F)c1	KB-V1 MDR tox inconclusive (no result: VP16 counter, MCF10A rerep, SW480 rereplic, RORgamma inh)
O=S(=O)(c1ccccc1)c1cnc(-c2cccnc2)nc1-c1ccc(Cl)cc1Cl	VP16 counter inconclusive, KB-3-1 cytotox inconclusive, RORgamma inh inconclusive
O=S(=O)(CC(CN1CCCCC1)N1CCCCC1)c1ccccc1 (stereo not given)	MCF10A rerep 6.5µM, SW480 rereplic inconclusive
CCC(CC)C(=O)N(C)c1c(C)nc2c(OCc3ccc(Cl)cc3Cl)cccn12	KB-V1 MDR tox inconclusive (no result: VP16 counter, MCF10A rerep, SW480 rereplic, RORgamma inh)
COc1ccc(-n2nc3c(N4CCC(C(=O)NCC(C)c5ccccc5)CC4)nnc(C)c3c2C)cc1 (stereo not given)	VP16 counter 20µM, MCF10A rerep inconclusive, SW480 rereplic inconclusive
CC(Oc1ccccc1)C(=O)N[C@@H]1C(=O)N2C(C(=O)O)C(C)(C)S[C@H]12 (stereo not given in full)	none (no result: VP16 counter, MCF10A rerep, SW480 rereplic, RORgamma inh)
COc1ccc(CN2CSC(=S)N(Cc3ccccc3)C2)cc1	VP16 counter 10µM, MCF10A rerep inconclusive, SW480 rereplic inconclusive, RORgamma inh inconclusive
Oc1ccc(/C=N/NC(=S)NCc2ccco2)cc1	RORgamma inh 11µM
Cc1cc2cc(C#N)c(SCC(=O)Nc3nonc3C)nc2cc1C	MCF10A rerep 15µM, SW480 rereplic inconclusive
CN1CCN(C(=S)Nc2ccc(S(N)(=O)=O)cc2)CC1	none
COc1ccc(CCNC(=O)/C=C\c2ccccc2)cc1OC	none
COc1ccc(-n2c(=O)c3sc4ccccc4c3n(C)c2=O)cc1	none (no result: VP16 counter, MCF10A rerep, SW480 rereplic, RORgamma inh)
COc1ccc(C(=O)NCC(c2ccc(F)cc2)N2CCOCC2)cc1S(=O)(=O)N1CCCC1 (stereo not given)	RORgamma inh inconclusive
Cc1cc(O)ccc1Nc1cc(-c2cccc(N)c2)ncn1	none (no result: VP16 counter, MCF10A rerep, SW480 rereplic, RORgamma inh)
COc1ccc(CN2C(=O)CCC2(C)C(=O)NC2CCCCC2)c(OC)c1 (stereo not given)	KB-V1 MDR tox 21µM
CCN1C(=O)/C(=C2/Sc3ccc(OC)cc3N2C)SC1=Nc1ccc(OC)cc1	none
Clc1ccc(Cn2c(-c3cccnc3Cl)nc3ccccc32)c(Cl)c1	KB-V1 MDR tox 23µM, MCF10A rerep 16µM, KB-3-1 cytotox inconclusive
Cc1cc(C(=O)COC(=O)c2ccc[nH]c2=O)c(C)n1C	VP16 counter inconclusive, SW480 rereplic inconclusive, RORgamma inh inconclusive
C=C(C(C)=O)C(O)c1ccccc1 (stereo not given)	none (no result: KB-V1 MDR tox, MCF10A rerep, SW480 rereplic, KB-3-1 cytotox)
Fc1cccc(CN2CCc3nc(Nc4ccc5c(c4)OCCO5)ncc3C2)c1F	none (no result: VP16 counter, MCF10A rerep, SW480 rereplic, RORgamma inh)
Cc1cc(C(F)(F)F)c2c(N)c(C(=O)Nc3cc(C)on3)sc2n1	VP16 counter 4µM, MCF10A rerep inconclusive, RORgamma inh 7.1µM
CCN(CC)c1nc2c(S(=O)(=O)c3ccccc3)nnn2c2ccc(Cl)cc12	KB-V1 MDR tox inconclusive (no result: VP16 counter, MCF10A rerep, SW480 rereplic, RORgamma inh)
COc1ccc(-n2cnc3ccccc32)cc1	VP16 counter inconclusive
O=C(NC(=S)Nc1ccc(S(=O)(=O)Nc2ncccn2)cc1)c1ccc(Br)cc1	SW480 rereplic 18µM
CC(C)Sc1nc2ccccc2n1CC(=O)NCc1ccc2c(c1)OCO2	KB-V1 MDR tox 14.6µM
CC1CCCCN1c1cc2c(cc1F)c(=O)c(S(=O)(=O)c1ccccc1)cn2Cc1ccccc1 (stereo not given)	none (no result: VP16 counter, MCF10A rerep, SW480 rereplic, RORgamma inh)
CC(C)CO/N=C1/C[C@@H](O)[C@@H](O)[C@@H]2[C@@H]3C(=O)N(C4CCCCC4)C(=O)[C@H]3CC[C@@H]12	none (no result: KB-V1 MDR tox, MCF10A rerep, SW480 rereplic, KB-3-1 cytotox)
N#CC1=C(N)Oc2cc(N)ccc2C1c1ccc(F)cc1F (stereo not given)	KB-V1 MDR tox inconclusive, MCF10A rerep 20.6µM, SW480 rereplic 23.1µM, KB-3-1 cytotox inconclusive
COc1cccc(OCCSc2nc(N)cc(N)n2)c1	KB-V1 MDR tox inconclusive, VP16 counter 6.3µM, KB-3-1 cytotox inconclusive, RORgamma inh 7.9µM
COCCn1c(=O)c(-c2cc(F)cc(F)c2)nc2cnc(Nc3cccc(OC)c3)nc21	none (no result: KB-V1 MDR tox, MCF10A rerep, SW480 rereplic, KB-3-1 cytotox)
Cc1ccc(C)c(CC(=O)N2CCCC(c3cc(C(=O)Nc4ccccc4Cl)no3)C2)c1 (stereo not given)	KB-V1 MDR tox inconclusive (no result: VP16 counter, MCF10A rerep, SW480 rereplic, RORgamma inh)
Cc1cc(S(=O)(=O)Nc2ccc(O)c(Sc3nc4ccccc4s3)c2)ccc1Cl	KB-V1 MDR tox 18µM, KB-3-1 cytotox inconclusive (no result: VP16 counter, MCF10A rerep, SW480 rereplic, RORgamma inh)
C[C@@H]1CN([C@@H](C)CO)C(=O)c2ccccc2-c2ccccc2CO[C@@H]1CN(C)S(=O)(=O)c1ccc(C(F)(F)F)cc1	KB-V1 MDR tox 16.4µM (no result: VP16 counter, MCF10A rerep, SW480 rereplic, RORgamma inh)
CCCC1S/C(=N/N=C/c2cccs2)NC1=O (stereo not given)	VP16 counter 0.4µM, RORgamma inh 0.22µM
COCCCNC(=S)N/N=C/c1ccc(N(C)C)cc1	VP16 counter 7.1µM, RORgamma inh 2.8µM
Cc1cc(C(=O)COc2ccc(-c3nnco3)cc2)c(C)n1Cc1ccccc1	KB-V1 MDR tox 2.91µM, VP16 counter inconclusive, KB-3-1 cytotox 16.4µM
Cc1ccc(-c2csc(NC(=S)NC(=O)c3ccco3)n2)cc1	VP16 counter inconclusive, RORgamma inh 5.6µM
CCOC(=O)N1CCN(S(=O)(=O)c2ccc(C(=O)Nc3nnc(CSC)o3)cc2)CC1	VP16 counter inconclusive, RORgamma inh 13µM
CCNc1ncc2nc(-c3ccc(Cl)cc3)c(=O)n(Cc3cccs3)c2n1	none (no result: KB-V1 MDR tox, MCF10A rerep, SW480 rereplic, KB-3-1 cytotox)
O=c1c2ccccc2ncn1Cc1ccc(Cl)c(Cl)c1	MCF10A rerep 1.2µM
Cc1ccc(NC(=O)c2cc(-c3cccs3)nc3ccccc23)c(C)c1	none (no result: VP16 counter, MCF10A rerep, SW480 rereplic, RORgamma inh)
O=C(Nc1ccc(N2CCCCC2)c(C(=O)O)c1)c1ccco1	none
COc1ccccc1-c1nc(NC(C)=O)n[nH]1	none
COc1cccc(CN(C)C(=O)c2ccc(Cl)c(S(=O)(=O)N3CCCCCC3)c2)c1OC	KB-V1 MDR tox inconclusive (no result: VP16 counter, RORgamma inh)
CCOc1ccc(OCCC(=O)OCC(=O)N2CCN(S(=O)(=O)c3ccc(Cl)cc3)CC2)cc1	VP16 counter 18µM, MCF10A rerep inconclusive, SW480 rereplic inconclusive, RORgamma inh 11µM
CN1CCN(S(=O)(=O)c2ccc(NC(=S)NC(=O)c3ccccc3)cc2)CC1	RORgamma inh inconclusive
Cc1ccsc1-c1nc(CN2CCCC2c2ccc(F)cc2)c(C)o1 (stereo not given)	RORgamma inh 10µM
O=C1N(c2ccccc2C(F)(F)F)O[C@@]1(c1ccccc1)C1CCCCC1	MCF10A rerep 21µM, SW480 rereplic inconclusive (no result: VP16 counter, RORgamma inh)
Cc1cccc(NC(=O)CSc2ncnc3sc(C)c(C)c23)n1	none (no result: KB-V1 MDR tox, KB-3-1 cytotox)
O=c1c2ccccc2nc(SCc2cccc(F)c2)n1Cc1ccco1	KB-V1 MDR tox 7.3µM, MCF10A rerep inconclusive, KB-3-1 cytotox inconclusive, RORgamma inh inconclusive
CC(C)C[C@H](NC(=O)CNC(=O)[C@H](C)NC(=O)[C@H](CC(C)C)NC(=O)[C@H](CCCNC(=N)N)NC(=O)[C@H](Cc1cnc[nH]1)NC(=O)[C@@H](NC(=O)[C@@H](NC(=O)[C@@H]1CSSC[C@H](NC(=O)[C@@H](N)CO)C(=O)N[C@@H](CC(N)=O)C(=O)N[C@@H]([C@@H](C)O)C(=O)N[C@@H](C)C(=O)N[C@@H]([C@@H](C)O)C(=O)N1)C(C)C)[C@@H](C)O)C(=O)N[C@@H](CC(C)C)C(=O)N[C@@H](CO)C(=O)N[C@@H](CCCNC(=N)N)C(=O)N[C@@H](CO)C(=O)NCC(=O)NCC(=O)N[C@H](C(=O)N[C@H](C(=O)N[C@@H](CCCCN)C(=O)N[C@@H](CC(=O)O)C(=O)N[C@@H](CC(N)=O)C(=O)N[C@@H](Cc1ccccc1)C(=O)N[C@H](C(=O)N1CCC[C@H]1C(=O)N[C@H](C(=O)N[C@@H](CC(N)=O)C(=O)N[C@H](C(=O)NCC(=O)N[C@@H](CO)C(=O)N[C@@H](CCCCN)C(=O)N[C@@H](C)C(=O)N[C@@H](Cc1ccccc1)C(N)=O)C(C)C)[C@@H](C)O)C(C)C)C(C)C)C(C)C	none (no result: KB-V1 MDR tox, MCF10A rerep, SW480 rereplic, KB-3-1 cytotox)
